In paper PMC7862700, “An all-to-all approach to the identification of sequence-specific readers for epigenetic DNA modifications on cytosine” one finds binding signal data, which are given here for two sequences.

Common to all, as to assay: DAPPL (digital affinity profiling via proximity ligation, sequencing); 10 mM Tris-HCl pH 7.5, 50 mM NaCl, 1 mM DTT, 4% glycerol, room temperature, 30 min; GST-TFs on glutathione beads, 16-mer random dsDNA library, 0.1% formaldehyde crosslink after washing; high values mean tight binding
Conditions in all cases: protein: recombinant; tags: N-terminal GST; dsDNA, one strand shown

For assay [1], the target named is T1, FLI1 (Homo sapiens, UniProt Q01543 1-452).
T1 sequence: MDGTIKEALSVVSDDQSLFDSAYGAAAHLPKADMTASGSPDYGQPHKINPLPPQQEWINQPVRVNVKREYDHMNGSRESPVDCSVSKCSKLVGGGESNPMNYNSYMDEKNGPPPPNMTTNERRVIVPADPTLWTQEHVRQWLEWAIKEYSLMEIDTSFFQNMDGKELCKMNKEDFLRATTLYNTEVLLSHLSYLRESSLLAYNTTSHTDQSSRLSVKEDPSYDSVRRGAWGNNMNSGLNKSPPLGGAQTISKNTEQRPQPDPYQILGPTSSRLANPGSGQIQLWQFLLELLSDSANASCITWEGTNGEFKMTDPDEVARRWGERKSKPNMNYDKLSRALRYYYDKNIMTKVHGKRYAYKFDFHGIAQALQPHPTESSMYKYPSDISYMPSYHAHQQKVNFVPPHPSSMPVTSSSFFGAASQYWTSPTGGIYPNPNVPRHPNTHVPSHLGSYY
The essentials:
(§1)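 Each value of binding signal is a hexamer's read frequency for a factor divided by the same hexamer's frequency in the tag-only sample. Barcoded, bead-captured GST fusions of human transcription factors made in yeast were pooled with that sample and incubated with 200 nmole of a random double-stranded 16-mer DNA library in Tris/NaCl/DTT/glycerol buffer at room temperature for 30 min. Washing, 0.1% formaldehyde crosslinking, proximity ligation, PCR and Illumina NextSeq500 sequencing followed.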

Assay [2] concerns the target T2, ELK4 (Homo sapiens, UniProt P28324-2 1-405).
T2 sequence: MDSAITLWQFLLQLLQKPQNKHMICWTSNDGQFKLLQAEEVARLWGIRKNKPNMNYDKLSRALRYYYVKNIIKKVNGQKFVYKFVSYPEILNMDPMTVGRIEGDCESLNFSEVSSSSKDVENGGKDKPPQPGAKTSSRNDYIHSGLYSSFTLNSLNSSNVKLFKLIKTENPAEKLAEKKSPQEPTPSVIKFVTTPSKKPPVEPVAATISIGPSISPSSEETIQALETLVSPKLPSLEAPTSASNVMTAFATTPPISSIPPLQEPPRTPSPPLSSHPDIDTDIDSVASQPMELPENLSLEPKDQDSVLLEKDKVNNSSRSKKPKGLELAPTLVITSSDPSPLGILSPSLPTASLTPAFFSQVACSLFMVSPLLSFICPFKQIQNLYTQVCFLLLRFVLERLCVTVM
Summed up:
as §1

Assay [3] has as its target T3, ETV2 (Homo sapiens, UniProt O00321 1-342).
T3 sequence: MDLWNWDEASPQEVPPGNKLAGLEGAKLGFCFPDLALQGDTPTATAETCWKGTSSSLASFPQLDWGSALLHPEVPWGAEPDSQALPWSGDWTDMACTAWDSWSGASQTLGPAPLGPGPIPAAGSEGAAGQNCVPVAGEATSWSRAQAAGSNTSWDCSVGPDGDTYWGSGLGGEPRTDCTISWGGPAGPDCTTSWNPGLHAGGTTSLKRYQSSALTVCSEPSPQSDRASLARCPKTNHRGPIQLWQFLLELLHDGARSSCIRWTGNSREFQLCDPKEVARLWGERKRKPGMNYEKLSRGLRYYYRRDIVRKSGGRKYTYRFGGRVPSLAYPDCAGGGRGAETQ
Summed up:
as §1

The target of assay [4] is T4, ELF3 (Homo sapiens, UniProt P78545 1-371).
T4 sequence: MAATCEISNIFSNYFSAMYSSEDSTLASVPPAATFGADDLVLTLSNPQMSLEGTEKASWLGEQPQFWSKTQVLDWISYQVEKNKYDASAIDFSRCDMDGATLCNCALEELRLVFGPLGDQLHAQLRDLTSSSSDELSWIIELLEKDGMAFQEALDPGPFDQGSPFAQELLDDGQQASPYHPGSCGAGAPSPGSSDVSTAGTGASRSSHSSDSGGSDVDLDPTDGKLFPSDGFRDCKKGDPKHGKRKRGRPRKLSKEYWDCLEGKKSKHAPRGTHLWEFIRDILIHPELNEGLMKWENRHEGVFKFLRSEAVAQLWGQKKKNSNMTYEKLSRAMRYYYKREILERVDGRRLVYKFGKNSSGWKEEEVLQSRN
Summed up:
as §1

Assay [5] has as its target ETV1 (Homo sapiens, UniProt P50549 1-477). Summed up: as §1
The target of assay [6] is T5, ERF (Homo sapiens, UniProt P50548 1-548).
T5 sequence: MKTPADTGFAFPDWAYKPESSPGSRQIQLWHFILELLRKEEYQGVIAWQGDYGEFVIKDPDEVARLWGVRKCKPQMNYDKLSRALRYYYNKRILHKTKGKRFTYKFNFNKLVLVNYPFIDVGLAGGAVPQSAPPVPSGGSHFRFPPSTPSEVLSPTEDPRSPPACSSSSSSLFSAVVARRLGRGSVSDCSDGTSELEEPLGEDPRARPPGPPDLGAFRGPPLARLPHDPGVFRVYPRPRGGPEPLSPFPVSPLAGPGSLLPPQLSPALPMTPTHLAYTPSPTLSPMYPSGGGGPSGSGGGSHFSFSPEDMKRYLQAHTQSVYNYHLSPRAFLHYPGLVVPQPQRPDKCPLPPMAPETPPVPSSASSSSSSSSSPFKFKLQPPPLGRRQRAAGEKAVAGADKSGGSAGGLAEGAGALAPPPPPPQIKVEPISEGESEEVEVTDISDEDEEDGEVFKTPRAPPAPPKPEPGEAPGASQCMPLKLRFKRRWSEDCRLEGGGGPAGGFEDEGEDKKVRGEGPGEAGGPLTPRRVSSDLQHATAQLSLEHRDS
The essentials:
as §1

Assay [7] concerns the target T6, ETV3L (Homo sapiens, UniProt Q6ZN32 1-361).
T6 sequence: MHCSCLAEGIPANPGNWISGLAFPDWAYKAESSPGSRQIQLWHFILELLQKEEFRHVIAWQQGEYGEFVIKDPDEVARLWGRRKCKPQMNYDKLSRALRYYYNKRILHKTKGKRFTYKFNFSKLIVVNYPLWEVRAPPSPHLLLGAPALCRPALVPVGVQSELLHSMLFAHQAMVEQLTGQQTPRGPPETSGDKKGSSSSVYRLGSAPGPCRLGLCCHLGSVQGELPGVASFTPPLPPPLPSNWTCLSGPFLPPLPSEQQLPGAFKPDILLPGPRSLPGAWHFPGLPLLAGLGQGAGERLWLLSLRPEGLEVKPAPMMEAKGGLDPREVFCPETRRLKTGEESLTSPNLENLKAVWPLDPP
Summed up:
as §1

Assay [8] deals with T7, SPDEF (Homo sapiens, UniProt O95238 1-335).
T7 sequence: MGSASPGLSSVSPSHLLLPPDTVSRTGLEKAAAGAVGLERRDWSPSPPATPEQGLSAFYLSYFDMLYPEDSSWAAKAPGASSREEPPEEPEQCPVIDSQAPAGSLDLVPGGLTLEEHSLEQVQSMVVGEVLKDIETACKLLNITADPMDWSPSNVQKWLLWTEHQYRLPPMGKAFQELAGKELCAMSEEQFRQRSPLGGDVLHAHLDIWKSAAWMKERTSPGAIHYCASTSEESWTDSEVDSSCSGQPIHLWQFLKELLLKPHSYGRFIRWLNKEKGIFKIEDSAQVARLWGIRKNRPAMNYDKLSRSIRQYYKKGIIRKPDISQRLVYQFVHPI
Summed up:
as §1

Assay [9] deals with T8, ELK1 (Homo sapiens, UniProt P19419 1-428).
T8 sequence: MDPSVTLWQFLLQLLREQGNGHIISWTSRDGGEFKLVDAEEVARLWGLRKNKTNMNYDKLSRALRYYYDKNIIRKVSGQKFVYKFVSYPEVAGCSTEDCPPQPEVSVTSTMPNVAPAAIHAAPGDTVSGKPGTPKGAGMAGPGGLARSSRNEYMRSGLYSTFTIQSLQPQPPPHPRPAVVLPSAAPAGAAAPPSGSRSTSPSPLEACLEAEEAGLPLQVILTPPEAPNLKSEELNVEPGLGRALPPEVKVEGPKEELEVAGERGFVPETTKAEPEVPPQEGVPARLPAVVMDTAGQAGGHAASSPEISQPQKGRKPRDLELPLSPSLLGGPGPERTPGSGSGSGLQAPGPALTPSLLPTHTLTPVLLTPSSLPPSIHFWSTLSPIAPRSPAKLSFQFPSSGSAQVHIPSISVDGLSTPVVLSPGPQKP
Summed up:
as §1

Assay [10] deals with T9, GABPA (Homo sapiens, UniProt Q06546 1-454).
T9 sequence: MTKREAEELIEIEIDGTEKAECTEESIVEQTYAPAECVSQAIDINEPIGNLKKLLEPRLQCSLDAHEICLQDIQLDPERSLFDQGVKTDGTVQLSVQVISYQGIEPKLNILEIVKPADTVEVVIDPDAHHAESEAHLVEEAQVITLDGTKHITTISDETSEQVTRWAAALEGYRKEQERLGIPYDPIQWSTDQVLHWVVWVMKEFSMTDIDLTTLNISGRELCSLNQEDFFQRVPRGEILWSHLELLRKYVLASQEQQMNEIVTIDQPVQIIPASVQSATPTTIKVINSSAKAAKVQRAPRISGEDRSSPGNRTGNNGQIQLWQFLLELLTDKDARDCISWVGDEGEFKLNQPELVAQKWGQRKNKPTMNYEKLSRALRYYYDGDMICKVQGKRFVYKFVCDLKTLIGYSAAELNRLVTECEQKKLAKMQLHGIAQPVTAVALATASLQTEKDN
The essentials: as §1

Assay [11] concerns the target ELF1 (Homo sapiens, UniProt P32519 1-619). The essentials:
as §1

Assay [12] deals with T10, EHF (Homo sapiens, UniProt Q9NZC4 1-300).
T10 sequence: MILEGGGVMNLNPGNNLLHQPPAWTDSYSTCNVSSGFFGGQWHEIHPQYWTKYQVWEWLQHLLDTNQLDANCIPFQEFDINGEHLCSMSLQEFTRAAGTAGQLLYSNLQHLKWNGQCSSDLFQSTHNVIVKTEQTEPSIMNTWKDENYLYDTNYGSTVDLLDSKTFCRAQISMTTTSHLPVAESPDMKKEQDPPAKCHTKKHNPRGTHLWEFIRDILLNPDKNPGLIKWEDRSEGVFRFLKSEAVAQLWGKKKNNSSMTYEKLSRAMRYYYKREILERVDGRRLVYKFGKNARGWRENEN
Summed up:
as §1

The target in assay [13] is SPI1 (Homo sapiens, UniProt P17947 1-270). The essentials: as §1
In assay [14] the target is T11, ELK3 (Homo sapiens, UniProt P41970 1-407).
T11 sequence: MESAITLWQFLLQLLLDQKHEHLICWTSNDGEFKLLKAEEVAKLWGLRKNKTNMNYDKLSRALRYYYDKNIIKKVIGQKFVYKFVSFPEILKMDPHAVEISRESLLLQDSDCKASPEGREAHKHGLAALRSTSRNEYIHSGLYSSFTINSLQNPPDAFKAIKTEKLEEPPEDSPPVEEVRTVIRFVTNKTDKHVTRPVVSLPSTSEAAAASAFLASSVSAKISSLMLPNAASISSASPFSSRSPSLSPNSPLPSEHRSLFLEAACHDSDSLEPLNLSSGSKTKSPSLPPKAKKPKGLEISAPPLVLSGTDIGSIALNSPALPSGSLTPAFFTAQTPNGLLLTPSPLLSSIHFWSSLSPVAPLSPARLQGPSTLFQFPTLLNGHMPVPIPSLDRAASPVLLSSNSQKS
Summed up: as §1

In assay [15] the target is T12, ETV7 (Homo sapiens, UniProt Q9Y603 1-341).
T12 sequence: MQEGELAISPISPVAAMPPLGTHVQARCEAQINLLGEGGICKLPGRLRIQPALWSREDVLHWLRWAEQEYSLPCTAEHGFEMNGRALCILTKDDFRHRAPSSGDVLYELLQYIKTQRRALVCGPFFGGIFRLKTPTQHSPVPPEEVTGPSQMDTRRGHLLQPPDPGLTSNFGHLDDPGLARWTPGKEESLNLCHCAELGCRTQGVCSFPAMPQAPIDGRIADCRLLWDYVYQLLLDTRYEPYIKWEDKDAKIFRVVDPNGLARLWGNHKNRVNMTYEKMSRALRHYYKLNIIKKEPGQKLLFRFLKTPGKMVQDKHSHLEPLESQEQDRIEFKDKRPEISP
The essentials: as §1

The target in assay [16] is T13, ETV3 (Homo sapiens, UniProt P41162-2 1-143).
T13 sequence: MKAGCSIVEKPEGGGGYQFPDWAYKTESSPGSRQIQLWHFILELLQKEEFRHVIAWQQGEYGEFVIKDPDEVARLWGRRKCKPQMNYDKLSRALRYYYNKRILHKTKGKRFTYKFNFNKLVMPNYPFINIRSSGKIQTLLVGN
Summed up:
as §1

Assay [17] has as its target ETV6 (Homo sapiens, UniProt P41212 1-452). The essentials: as §1

Chain of ELF1 (P32519 whole entry): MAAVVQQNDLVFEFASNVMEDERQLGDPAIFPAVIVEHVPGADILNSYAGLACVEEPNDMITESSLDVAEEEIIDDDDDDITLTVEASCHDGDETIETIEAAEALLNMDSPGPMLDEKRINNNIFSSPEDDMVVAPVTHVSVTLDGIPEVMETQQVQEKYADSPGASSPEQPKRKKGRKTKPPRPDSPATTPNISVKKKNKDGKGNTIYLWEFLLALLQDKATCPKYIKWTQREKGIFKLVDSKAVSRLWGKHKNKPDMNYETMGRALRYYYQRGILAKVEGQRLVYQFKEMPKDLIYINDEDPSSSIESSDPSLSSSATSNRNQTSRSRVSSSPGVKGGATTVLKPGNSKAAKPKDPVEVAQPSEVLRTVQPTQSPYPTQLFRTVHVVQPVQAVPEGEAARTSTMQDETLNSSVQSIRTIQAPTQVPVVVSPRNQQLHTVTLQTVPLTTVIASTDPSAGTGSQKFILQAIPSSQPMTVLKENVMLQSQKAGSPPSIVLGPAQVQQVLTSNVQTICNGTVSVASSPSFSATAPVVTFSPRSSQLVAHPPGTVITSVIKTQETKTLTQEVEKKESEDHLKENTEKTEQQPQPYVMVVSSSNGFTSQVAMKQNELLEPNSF
Chain of ETV6 (P41212 whole entry): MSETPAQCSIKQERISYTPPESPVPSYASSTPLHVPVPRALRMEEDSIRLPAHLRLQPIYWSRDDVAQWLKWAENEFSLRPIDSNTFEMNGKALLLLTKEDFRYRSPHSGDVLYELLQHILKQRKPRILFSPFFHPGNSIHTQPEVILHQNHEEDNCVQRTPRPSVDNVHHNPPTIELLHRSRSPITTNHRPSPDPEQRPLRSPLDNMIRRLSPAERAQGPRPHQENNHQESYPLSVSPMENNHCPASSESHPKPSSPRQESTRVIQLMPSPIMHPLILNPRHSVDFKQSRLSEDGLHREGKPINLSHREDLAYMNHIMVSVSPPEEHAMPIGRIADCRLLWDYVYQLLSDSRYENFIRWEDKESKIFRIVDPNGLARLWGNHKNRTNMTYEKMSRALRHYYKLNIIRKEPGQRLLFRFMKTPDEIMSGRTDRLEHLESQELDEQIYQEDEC
Chain of ETV1 (P50549 whole entry): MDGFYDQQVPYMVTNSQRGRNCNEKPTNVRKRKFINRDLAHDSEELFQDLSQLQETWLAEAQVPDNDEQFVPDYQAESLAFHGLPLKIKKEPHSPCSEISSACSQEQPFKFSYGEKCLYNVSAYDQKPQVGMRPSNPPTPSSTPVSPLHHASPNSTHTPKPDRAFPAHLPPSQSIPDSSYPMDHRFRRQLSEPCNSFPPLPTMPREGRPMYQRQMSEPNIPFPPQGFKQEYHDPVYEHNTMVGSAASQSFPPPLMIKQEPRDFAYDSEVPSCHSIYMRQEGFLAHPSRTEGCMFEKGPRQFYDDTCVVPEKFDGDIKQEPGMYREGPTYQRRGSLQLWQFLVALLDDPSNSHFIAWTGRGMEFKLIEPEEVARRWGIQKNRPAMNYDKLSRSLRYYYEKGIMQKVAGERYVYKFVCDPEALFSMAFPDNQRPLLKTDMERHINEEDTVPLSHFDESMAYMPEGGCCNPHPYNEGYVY

With TCGTTG, the binding signal in assay [1] is 1.01 fold enrichment (6-mer frequency, TF over GST control); in assay [2], 1.1 fold enrichment (6-mer frequency, TF over GST control); in assay [3] it was 1.19 fold enrichment (6-mer frequency, TF over GST control); in assay [4], 1.07 fold enrichment (6-mer frequency, TF over GST control); in [5], 1.02 fold enrichment (6-mer frequency, TF over GST control); in [6], 1.03 fold enrichment (6-mer frequency, TF over GST control). In addition, the binding signal in assay [7] was 1.1 fold enrichment (6-mer frequency, TF over GST control); in assay [8], 1.01 fold enrichment (6-mer frequency, TF over GST control).
In the case of CTGGTG, the binding signal in assay [1] was 1.01 fold enrichment (6-mer frequency, TF over GST control); in assay [9] it was 1.05 fold enrichment (6-mer frequency, TF over GST control); in [10], 1.01 fold enrichment (6-mer frequency, TF over GST control); in assay [11] it was 1.02 fold enrichment (6-mer frequency, TF over GST control); in [12], 1.09 fold enrichment (6-mer frequency, TF over GST control); in assay [13], 1.04 fold enrichment (6-mer frequency, TF over GST control). Besides, the binding signal in assay [14] is 1.15 fold enrichment (6-mer frequency, TF over GST control); in assay [4], 1.09 fold enrichment (6-mer frequency, TF over GST control); in assay [6] it was 1.05 fold enrichment (6-mer frequency, TF over GST control); in assay [7] it was 1.06 fold enrichment (6-mer frequency, TF over GST control); in [8], 1.01 fold enrichment (6-mer frequency, TF over GST control); in [15], 1.04 fold enrichment (6-mer frequency, TF over GST control). Besides, the binding signal in assay [16] was 1.03 fold enrichment (6-mer frequency, TF over GST control); in assay [17], 1.03 fold enrichment (6-mer frequency, TF over GST control).
